Assay outcomes from PubChem.
PAX8 reporter = inhibitors of PAX8 transcriptional activity in RMG-I cells; RMG-I TPO-luciferase reporter, SteadyGlo, 24 h; inhibition, % at 12.6 µM; 360,000 tested, 1.2% active;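 active means mean replicate inhibition at least 60% with every replicate also reaching 60%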;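 further: luciferase light reporting Pax8 driven TPO promoter activity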
INS-1E GSIS act = GLuc luminescence reporter in INS-1E cells, primary screen for activators of glucose-dependent secretion of insulin; INS-1E GLuc reporter insulin secretion, 2-3 h; activation, % at 16.6 µM; 370,000 tested, 0.61% active;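 active means lowest replicate activation of at least 40%, so every replicate reaches that level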
C2C12 statin = suppression of simvastatin myotoxicity. C2C12 myotubes + simvastatin, ATP luminescence, 48 h; scaled: DMSO 0, geranylgeraniol control 100. rescue of ATP level, % at 7.49 µM. 330,000 tested, 0.78% active;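 active means mean ATP rescue above about 67%, or every replicate alone reaching that limit, limit read from the data, passing the limit was not always enough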;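 further: myotubes were challenged with 10 µM simvastatin during compound exposure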
miR122 inh = inhibitors of miR-122 in Huh7 cells; activation (reporter increase), % at 12.5 µM; 340,000 tested, 0.3% active; Huh7 miR-122 Renilla luciferase sensor, 48 h; neutral wells = 0, positive control = 100;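 active means mean replicate activation score at least 90 and every replicate individually at or above 90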;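 further: higher luciferase means less miR-122 activity so hits act as miR-122 inhibitors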
Env fusion inh = HIV envelope-mediated fusion inhibition | HeLa-JRFL Env/CEM21 cell fusion, luciferase | inhibition, % at 12.3 µM | 360,000 tested, 1.1% active | AID 651610;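 active means mean replicate inhibition score of at least 50 and every replicate individually at or above 50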
EWS-Fli block = blocks EWS/Fli oncoprotein-driven transcription; 350,000 tested, 0.67% active; AID 651661; A673 NR0B1-luciferase reporter, viability-normalised; inhibition, % at 12.6 µM;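 active means mean inhibition of at least 50% after viability correction, with every replicate also passing that limit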;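 further: firefly luciferase signal divided by Alamar Blue viability fluorescence both relative to DMSO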
Hits are given with their value; . = inactive; / = no result given; + = active, no number; [ ] = another dose, or the depositor's remark. Most compounds without a hit are left out; they make up all but 3.1% or so of the library.

SMILES	PAX8 reporter	INS-1E GSIS act	C2C12 statin	miR122 inh	Env fusion inh	EWS-Fli block
Cc1c(C(Nc2ccccn2)c2ccccc2)c(=O)n(-c2ccccc2)n1C (configuration not stated)	/	/	80.8	.	/	/
CCCCCCCCCCCCCCCC[N+](C)(C)CCl	106	/	/	.	.	.
C[C@H](CO)N1C[C@H](C)[C@@H](CN(C)C(=O)Nc2ccccc2)Oc2c(NC(=O)c3cnccn3)cccc2C1=O	.	.	.	.	/	.
COc1ccc(CN2C[C@H](C)[C@@H](OC)CN(C)C(=O)c3ccc(NC(=O)c4nc5ccccc5s4)cc3OC[C@@H]2C)cc1	74.4	/	.	/	.	.
CCCNC(=O)C[C@@H]1C[C@@H]2c3cc(NC(=O)CN(C)C)ccc3O[C@@H]2[C@H](CO)O1	.	.	.	.	91[16.7 µM]	.
Cc1ccc(S(=O)(=O)N(C)C[C@H]2Oc3ccc(NC(=O)Nc4ccc(C(F)(F)F)cc4)cc3CC(=O)N([C@H](C)CO)C[C@@H]2C)cc1	81.6	.	.	.	.	.
COc1cccc(NC(=O)Nc2ccc3c(c2)C(=O)N(C)[C@H]2CC[C@@H](CC(=O)NCCc4ccccc4)O[C@H]2CO3)c1	.	.	.	/	.	.
CN1C(=O)c2cc(NC(=O)c3cccc(Cl)c3)ccc2OC[C@@H]2O[C@H](CC(=O)NC3CCCCC3)CC[C@@H]21	76.2	.	.	.	56.6[16.7 µM]	.
CC(=O)Nc1ccc2nc(NC(=O)c3ccco3)sc2c1	.	.	.	.	.	.
NS(=O)(=O)OCC(Cc1ccccc1)N1C(=O)c2ccccc2C1=O (configuration not stated)	.	.	111	.	.	.
CCOC(=O)c1cc(-c2ccc(/C=N\n3cnnc3)o2)ccc1Cl	/	/	.	.	/	/
COc1ccc(S(=O)(=O)N[C@H]2C=C[C@H](CC(=O)N3CCN(c4ccccc4)CC3)O[C@@H]2CO)cc1	.	.	.	/	59[16.7 µM]	.
CCc1ccc(/C=C2\SC(=S)N(CCCC(=O)N(CCO)c3ccccc3)C2=O)cc1	94.3	.	.	.	.	54.2
COCC#Cc1ccc2c(c1)O[C@@H](CN(C)Cc1ccccc1)[C@@H](C)CN([C@H](C)CO)S2(=O)=O	/	.	.	.	.	.
C/C=C/c1cnc2c(c1)C(=O)N([C@H](C)CO)C[C@@H](C)[C@H](CN(C)C(=O)Cc1ccccc1)O2	/	.	.	.	.	.
CN(C)c1ccc(C=c2c3ccccc3n3c2cc(-c2ccc(Cl)cc2)[n+]3C)cc1	78	.	/	/	.	.
COc1cc(C(=O)Nc2cccc(-c3nc4ccccc4o3)c2C)cc(OC)c1OC	/	/	97	.	/	/
CN1C(=O)c2cc(NC(=O)Cc3cccs3)ccc2OC[C@H]2O[C@@H](CC(=O)N[C@@H]3CCN(Cc4ccccc4)C3)CC[C@@H]21	.	.	.	/	.	.
COc1ccc(S(=O)(=O)Nc2cccc3c2O[C@@H](CN(C)C(=O)Nc2cccc4ccccc24)[C@@H](C)CN([C@@H](C)CO)C3=O)cc1	/	.	/	.	.	.
C[C@H]1CN([C@@H](C)CO)C(=O)c2cc(NC(=O)Cc3cn(C)c4ccccc34)ccc2O[C@H]1CN(C)Cc1ccc(C(=O)Nc2ccccc2N)cc1	/	.	86.3	.	/	.
O=C(Cc1ccccc1)N[C@@H]1C=C[C@H](CC(=O)N2CCCCC2)O[C@@H]1CO	.	.	.	/	57[16.7 µM]	.
Cc1ccc(S(=O)(=O)Nc2ccc3c(c2)C(=O)N([C@H](C)CO)C[C@H](C)[C@@H](CN(C)S(=O)(=O)c2ccc(C)cc2)OCCCC[C@H](C)O3)cc1	82.9	.	/	.	.	.
CN1C[C@@H]2[C@H](c3ccccc31)[C@@H](CO)N2C(=O)C1CC1	.	.	.	.	/	.
COc1ccc2c3c(n(C)c2c1)[C@H](CO)N(C(=O)c1ccncc1)CC31CCN(S(C)(=O)=O)CC1	.	.	/	/	/	.
NCCCn1c(C(=O)c2cc(Cl)c(N)c(Cl)c2)c2ccc(C(F)(F)F)cc2[n+]1[O-]	.	.	.	.	.	.
SMILES	PAX8 reporter	INS-1E GSIS act	C2C12 statin	miR122 inh	Env fusion inh	EWS-Fli block
C[C@H](CO)N1C[C@H](C)[C@@H](CN(C)C(=O)Nc2cccc3ccccc23)OCCCC[C@H](C)Oc2ccc(NC(=O)c3ccncc3)cc2C1=O	82	.	.	.	.	.
Cc1ccc2c(c1)c(C1=c3ccccc3=NC1=O)c(O)n2C	.	.	.	/	.	64
Cc1ccccc1-c1cnc2c(c1)C(=O)N([C@H](C)CO)C[C@@H](C)[C@@H](CN(C)C(=O)c1cccnc1)O2	/	.	.	.	.	.
C[C@H]1CN([C@@H](C)CO)C(=O)c2ccccc2-c2ccccc2CO[C@@H]1CN(C)Cc1cccc(C(F)(F)F)c1	.	56	/	/	/	.
CCCNC(=O)C[C@H]1C[C@H]2c3cc(NC(=O)CN(C)C)ccc3O[C@H]2[C@@H](CO)O1	.	.	.	.	80[16.7 µM]	.
NNc1nc(-c2ccccc2)c2ccccc2n1	.	44	/	/	.	.
COc1ccc(S(=O)(=O)NC2CCCC2)cc1NC(C)=O	.	.	.	/	.	/
COc1ccc(CCNC(=O)C(=O)NN=C2CCCCCCC2)cc1OC	.	59	.	/	.	.
O=C(CCS(=O)(=O)c1ccccc1)Nc1nc(-c2ccccn2)cs1	73	/	.	/	.	.
C[C@@H]1CCCCO[C@@H](CN(C)Cc2ccc(Cl)c(Cl)c2)[C@H](C)CN([C@@H](C)CO)C(=O)c2cc(NS(=O)(=O)c3cn(C)cn3)ccc2O1	.	.	/	.	.	.
Cc1ccc(-c2[nH]ncc2CNCCc2cnn(-c3ccccc3)c2)cc1C	.	.	.	.	66.4	.
CN1CCN(C(=O)C[C@@H]2C[C@H]3c4cc(NC(=O)Nc5ccc(F)cc5)ccc4O[C@H]3[C@@H](CO)O2)CC1	/	.	.	.	/	.
O=c1c2ccccc2n(Cc2ccc(F)cc2)c(=O)n1C1CCCC1	/	/	116.0	.	/	/
Cc1ccc(Nc2nc(N)c([N+](=O)[O-])c(N3CCOCC3)n2)cc1	.	56	/	/	.	/
C[C@@H]1CCCCO[C@@H](CN(C)S(=O)(=O)c2ccc(Cl)cc2)[C@H](C)CN([C@H](C)CO)C(=O)c2cc(NS(=O)(=O)c3ccc(F)cc3)ccc2O1	81	.	.	.	.	.
CN(C)C(=O)c1cccc(-c2cc(NC=O)c3ncc(-c4ccc(F)cc4)n3c2)c1	.	.	.	.	.	.
COc1cccc(S(=O)(=O)N(C)C[C@H]2Oc3cc(C4=CCCCC4)ccc3S(=O)(=O)N([C@@H](C)CO)C[C@@H]2C)c1	.	.	.	.	.	.
COc1ccc(CN2CC3(CCN(C(=O)C4CCC4)CC3)c3c(n(C)c4cc(OC)ccc34)[C@@H]2CO)cc1	/	.	/	/	/	/
C[C@H]1CN([C@@H](C)CO)C(=O)Cc2cc(NS(=O)(=O)c3ccc(F)cc3)ccc2O[C@@H]1CN(C)Cc1ccc2c(c1)OCO2	.	.	123.7	.	.	.
COc1ccc(CN2C(=O)CSCC2=O)cc1OC	.	.	.	.	.	.
COc1ccc(NC(=O)c2csc(C)c2)cc1OC	.	56.7	/	.	.	/
Cc1ccc2nc(SCC(=O)c3cc(C)n(C)c3C)[nH]c2c1	/	.	/	.	/	/
CCCN1[C@@H]2c3ccc(/C=C/c4ccccc4)c(=O)n3C[C@@H]2[C@@H](CO)[C@@H]1C(=O)N1CCOCC1	68.9	.	.	.	/	.
COc1ccc(S(=O)(=O)Nc2ccc3c(c2)CC(=O)N([C@H](C)CO)C[C@H](C)[C@H](CN(C)S(=O)(=O)c2c(C)noc2C)O3)cc1	/	.	.	.	57[16.7 µM]	.
